We go through 22 compounds from PubChem BioAssay (NCATS).

“And” between values parts separate entries of the source, which are not always exact repeats. Identical values can stand only once. Unmarked numbers belong to inactive results. Inconclusive results are not listed. The source made the active and inactive calls. Unless noted, calls come from the whole dose curve; as a rule, active = well fitted curve in the direction sought with a large enough effect; inconclusive = small, poorly fitted or top-dose-only effect, or another doubt; inactive = no such curve, though single readings can be large; an effect the other way counts as inactive or inconclusive. Numbered stars: 1 amine (or outer) side, 2 acyl side, 3 side chain; on linkers, the order of the positions; unused ones are H or OH. Bridge positions count the residues as written; N and C are the ends. Square brackets hold non-standard residues; d marks the D form. Peptide text beside a SMILES is read from it. I, II: the chains in the order shown. Actinocin(9to1) = Cc1c2oc3c(C)ccc(C(=O)[*:1])c3nc-2c(C(=O)[*:2])c(N)c1=O; NMeV = CN[C@H](C(=O)O)C(C)C; Sar = CNCC(=O)O

Assay [1] addresses Tumor necrosis factor (Homo sapiens) (UniProt P01375). Nature of the assay: qHTS assay to identify small molecules that stimulate Tumor Necrosis Factor-alpha (TNF-alpha) secretion (AID 651757; active = well fitted curve in the direction sought with a large enough effect in the signal ratio; the % refers to the signal ratio; note: 0% is about no effect). The gist of the method:
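Using 3000 THP-1 cells per well, compounds and controls were applied for 17 hrs at 37 C. Detection followed with two labeled anti-TNF-alpha antibodies (cryptate donor, XL665 acceptor) for 3 hr at room temperature, measured by TR-FRET.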
For orientation: qHTS replaces the single test concentration by a dilution series.

A short description of assay [2]: qHTS assay for environmental chemicals that activate the Aryl hydrocarbon Receptor (AhR) signaling pathway (AID 651777). For activation: % of control where 0% means no effect. Note: nearly all actives have a fitted effect of over 15% in size. Note: potency is the fitted concentration of half-maximal effect. As to conditions: 1A2-DRE human hepatoma cells, luciferase, 24 h; activation: hits give high values. The gist of the method:
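1A2-DRE human hepatoma reporter line; 1,200 cells/well; cmpd or DMSO 24 h, 37 C/5% CO2; One-Glo 30 min RT; luciferase lum.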

Assay [3] has as its target Peroxisome proliferator-activated receptor alpha (Homo sapiens) (UniProt Q07869). Nature of the assay: qHTS assay for small molecule agonists of the peroxisome proliferator-activated receptor alpha (PPARalpha) signaling pathway (AID 651778). For max response: % of control where 0% means no effect. Note: potency is the fitted concentration of half-maximal effect. The following applies: PathHunter PPARalpha complementation, chemiluminescence, 6 h; max response: hits give high values. The procedure, abridged: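 Cells plated at 2,000/well and held overnight at 37 C, 5% CO2, then compound added by pin tool for 6 hr; after PathHunter detection reagent and 60 min at room temperature, chemiluminescence from enzyme complementation was read.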

Assay [4] in a line: qHTS assay for small molecule activators of the p53 signaling pathway (AID 651743; active = well fitted activation curve with a large enough effect in the signal ratio, not every such curve was filed as active; the % refers to the signal ratio; note: potency is the fitted concentration of half-maximal effect; for activation: series mostly up to about 92 µM; % of control where 0% means no effect). The following applies: HCT-116 p53RE-bla, beta-lactamase FRET ratio, 16 h; activation: hits give high values. The procedure, abridged: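 Here HCT-116 cells with an integrated p53-responsive beta-lactamase gene were incubated with compounds (16 hours, 37 C) after a 5-hour plating period; beta-lactamase activity was detected as fluorescence intensity via B/G FRET substrate.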

A short description of assay [5]: qHTS assay for small molecule disruptors of the mitochondrial membrane potential - 1 hr assay (AID 651754; calls by dose curve; note: nearly all actives have a fitted effect of over 35% in size; note: potency is the fitted concentration of half-maximal effect). The gist of the method: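 In this qHTS format, a 1 hr compound treatment of HepG2 cells precedes Mito-MPS staining, and membrane potential is judged from aggregate (red) against monomer (green) fluorescence intensity.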
Assay [6] in a line: qHTS assay for small molecule agonists of the antioxidant response element (ARE) signaling pathway (AID 651741; active = well fitted activation curve with a large enough effect in the signal ratio; the % refers to the signal ratio; note: potency is the fitted concentration of half-maximal effect; for activation: % of control where 0% means no effect). The procedure, abridged:
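Beta-lactamase reporter expression driven by the antioxidant response element in HepG2 cells was detected by fluorescence with LiveBLAzer B/G FRET substrate (2 h, room temperature) following 16 h compound treatment at 37 C.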

Assay [7] is described as follows: qHTS assay for small molecule activators of the nuclear factor-kappa B (NF-kB) signaling pathway (AID 651749; active = well fitted activation curve with a large enough effect in the signal ratio; the % refers to the signal ratio; note: series mostly up to about 77 µM; % of control where 0% means no effect). The following applies: NF-kB-bla ME-180 cells, beta-lactamase FRET ratio, 16 h; hits give high values. The procedure, abridged: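 Beta-lactamase reporter expression, controlled by NF-kB response elements in ME-180 cells, was quantified fluorometrically via FRET disruption; cells at 2,000/well had been incubated with 23 nL test compound for 16 hr.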

Assay [8] in a line: qHTS assay to identify small molecules that stimulate interleukin-8 (IL-8) secretion (AID 651758; active = well fitted activation curve with a large enough effect in the signal ratio; the % refers to the signal ratio; note: potency is the fitted concentration of half-maximal effect; for activation: 0% is about no effect). The procedure, abridged: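 Quantitative HTS in THP-1 monocytic cells at 2000 cells per well, with 16 hrs compound incubation at 37 C. IL-8 in the medium was then quantified by HTRF immunoassay, read after 1-3 hrs at room temperature.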
The nature of assay [9]: Cell Proliferation Assay against the TMD8 Cell Line (Caspase readout at 16 hrs) (AID 651712). Note: potency is the fitted concentration of half-maximal effect. As to conditions: TMD8 lymphoma cells, caspase activation luminescence. The gist of the method: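 16 h, 37 °C, TMD8 (500 cells/well), RPMI/5% FBS no phenol red; Caspase-Glo 3/7, 15 min RT, luminescence; %act: DMSO 0, bortezomib 9.2 uM final 100.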
The nature of assay [10]: Cell Proliferation Assay against the TMD8 Cell Line (Caspase readout at 8 hrs) (AID 651713).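 For caspase activation: 0% = DMSO and 100% = 9.2 µM bortezomib caspase signal.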 Note: potency is the fitted concentration of half-maximal effect. The gist of the method: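 Luminescent caspase 3/7 assay; TMD8 cells, 8 h treatment at 37C, 5% CO2. Normalisation: DMSO 0%, 9.2 uM bortezomib 100%.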

Peroxisome proliferator-activated receptor alpha (Homo sapiens), sequence (Q07869 whole entry, looked up): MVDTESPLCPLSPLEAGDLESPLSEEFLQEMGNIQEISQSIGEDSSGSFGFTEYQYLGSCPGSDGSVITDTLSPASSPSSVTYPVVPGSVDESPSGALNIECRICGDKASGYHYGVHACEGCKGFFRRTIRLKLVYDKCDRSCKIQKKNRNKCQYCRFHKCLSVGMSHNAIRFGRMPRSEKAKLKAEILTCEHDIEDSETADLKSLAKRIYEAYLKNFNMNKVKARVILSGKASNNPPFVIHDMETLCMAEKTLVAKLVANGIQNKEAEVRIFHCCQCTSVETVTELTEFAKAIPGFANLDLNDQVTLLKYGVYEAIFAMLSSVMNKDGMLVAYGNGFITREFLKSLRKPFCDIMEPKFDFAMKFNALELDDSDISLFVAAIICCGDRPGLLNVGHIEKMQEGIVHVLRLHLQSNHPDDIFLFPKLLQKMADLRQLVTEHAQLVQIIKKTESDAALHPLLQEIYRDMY
Tumor necrosis factor (Homo sapiens), sequence (P01375 whole entry, looked up): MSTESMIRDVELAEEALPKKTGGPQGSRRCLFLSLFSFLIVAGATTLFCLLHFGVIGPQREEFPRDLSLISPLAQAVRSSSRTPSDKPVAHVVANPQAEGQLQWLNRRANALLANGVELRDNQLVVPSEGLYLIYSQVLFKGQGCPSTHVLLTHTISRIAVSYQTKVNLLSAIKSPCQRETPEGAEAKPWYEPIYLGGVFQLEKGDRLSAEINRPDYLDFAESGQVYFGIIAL

For the compound `NC(=NCCCCCCN=C(N)/N=C(\N)Nc1ccc(Cl)cc1)/N=C(\N)Nc1ccc(Cl)cc1`, the call in [1] was inactive. Moreover, in [2], the activation is 2.77% and -7.14% and -8.81%. For the same compound, in assay [3], the max response is 3.51% and 6.34% and -1.99%.
Consider `CC(C)(C)CC(C)(C)c1ccc(OCCOCC[N+](C)(C)Cc2ccccc2)cc1`, for which the activation was 20.5% in assay [4]; 2.85% and 2.84% in [2]. The outcome in assay [1] was inactive. Besides, the max response in assay [3] is -0.283% and 4.47%.
Consider `Cc1c2oc3c(C)ccc(C(=O)N[C@@H]4C(=O)N[C@H](C(C)C)C(=O)N5CCC[C@H]5C(=O)N(C)CC(=O)N(C)[C@@H](C(C)C)C(=O)O[C@@H]4C)c3nc-2c(C(=O)N[C@@H]2C(=O)N[C@H](C(C)C)C(=O)N3CCC[C@H]3C(=O)N(C)CC(=O)N(C)[C@@H](C(C)C)C(=O)O[C@@H]2C)c(N)c1=O` (I: T[dV]P[Sar][NMeV] / II: T[dV]P[Sar][NMeV]; ester I:1-I:C, II:1-II:C; linker I:N-II:N via Actinocin(9to1)), for which the activation in assay [4] was -13%; in assay [2], 1.62% and 1.67%. For the same compound, the Potency entry in [5] is “inactive”. Moreover, the outcome in assay [1] was inactive. Also, the max response in assay [3] is -5.12% and -0.626%.
As for `CC(=O)O[C@]1(C(C)=O)CC[C@H]2[C@@H]3C[C@H](C)C4=CC(=O)CC[C@]4(C)[C@H]3CC[C@@]21C`, the Potency in assay [6] was 27.3 µM (active). The activation was -2.08% and -7.09% in assay [4]; -2.22% and -5.39% in [7]; 0.858% and 1.58% in assay [2]. Further, the Potency entry in assay [5] is “inactive”. Further, in assay [1], the compound was classed as inactive. The max response in assay [3] was 0.549% and -0.24%.
With `C[C@H]1C[C@H]2[C@@H]3CCC4=CC(=O)C=C[C@]4(C)[C@@]3(Cl)[C@@H](O)C[C@]2(C)[C@@]1(O)C(=O)CO`, the activation in assay [4] is -5.8%; in assay [2], 0.38%. In addition, the max response in [3] was 3.36%.
For the compound `CC(=O)Oc1ccc(C(c2ccc(OC(C)=O)cc2)c2ccccn2)cc1`, the activation in [4] was 13.1%; in assay [2] it was 0.887%. Also, the Potency entry in [5] was “inactive”. Also, the compound was called inactive in [1]. Further, the max response in assay [3] was -4.57%.
With `Cc1cc(=O)n(-c2ccccc2)n1C`, the Potency entry in assay [6] was “inactive”. For the same compound, the figures for the activation in assay [4], in assay [7] and in assay [2] were 0.703%, -1.22% and -0.814%, respectively. The max response in assay [3] is 0.347%.
Take `O=c1ccc2ccccc2o1`: the Potency in assay [6] is 501 µM (active). The activation was -4.62% and -2.73% and -3.41% in [4]; -0.596% and -0.85% and -2.41% in [7]; -0.0038% and -0.214% and 9.96% in assay [2]. Also, the result in [1] was inactive. In addition, the Potency entry in assay [8] is “inactive”. Besides, in assay [3], the max response was -5.67% and -0.649% and -3.56%.
For the compound `COc1cccc2c1C(=O)c1c(O)c3c(c(O)c1C2=O)C[C@@](O)(C(=O)CO)C[C@@H]3O[C@H]1C[C@H](N)[C@H](O)[C@H](C)O1`, the Potency in assay [9] is 0.0372 µM (active); in assay [10], 3.32 µM (active); in assay [4] it was 1.58 µM (active); in assay [5], 2.66 µM (active). Further, the activation in [7] is -4.76%; in assay [2], 1.88%. Also, the max response in assay [3] was -6.93% and -6.66%.
With `COc1cc2c(cc1O)CC[C@@H]1[C@@H]2CC[C@]2(C)[C@@H](O)CC[C@@H]12`, the Potency result in assay [10] was “inactive”.
Consider `CN(C)C(=S)SC(=S)N(C)C`, for which the activation was -1.54% in assay [4], -1.81% in [7] and -0.314% in assay [2]. In assay [3], the max response was 0.0294%.
As to `Oc1c(Cl)cc(Cl)cc1Sc1cc(Cl)cc(Cl)c1O`, the Potency is 7.94 µM (active) and 14.1 µM (active) in assay [4]; 10.6 µM (active) in assay [5]; 28.2 µM (active) and 25.1 µM (active) in [3]. Further, in assay [1], the compound was classed as inactive. Further, in [2], the activation is 4.24% and -3.25%.
In the case of `CN(C)/N=N/c1nc[nH]c1C(N)=O`, the Potency entry in assay [6] is “inactive”. Further, in assay [8], the Potency was 75 µM (active). In addition, the activation in assay [2] was 1.65%. For the same compound, the max response in [3] was -3.55%.
Consider `CCCCCCc1ccc(O)cc1O`, for which the Potency is 66.8 µM (active) in [6] and 37.6 µM (active) in assay [5]. The activation is 7.68% and 3.42% in [4]; 1.13% and 0.133% in assay [2]. The compound was classed as inactive in assay [1]. In assay [3], the max response was -0.464% and 3.82%.
`C=CCc1ccc(O)c(OC)c1`: in assay [6], the Potency entry is “inactive”. For the same compound, the activation in [4] was 0.303% and -4.38%; in [2], 1.13% and 0.0788%. In addition, the compound was classed as inactive in [1]. The max response in [3] is -0.867% and -4.24%.
With `CC(O)(P(=O)(O)O)P(=O)(O)O`, the Potency result in assay [6] was “inactive”. Besides, the activation in assay [2] was 0.149%. Also, the max response in assay [3] is 0.583%.
As to `C=C(CC)C(=O)c1ccc(OCC(=O)O)c(Cl)c1Cl`, in assay [6], the Potency is 2.37 µM (active). Further, the result in assay [1] was inactive. Further, in assay [2], the activation was 2.74%. The max response in assay [3] is -4.86%.
Consider `Oc1ccc(Cl)cc1Sc1cc(Cl)ccc1O`, for which the compound was called inactive in [1]. The Potency result in [8] was “inactive”. For the same compound, the activation in assay [2] was 6.02%. For the same compound, in assay [3], the max response was 18%.
With `Nc1ccc(C(=O)O)cc1`, the Potency result in assay [6] and in assay [8] was “inactive” each time. The activation in assay [4] is -1.83%; in assay [7], 0.93%; in assay [2] it was -0.596%. In [1], the outcome was inactive. Besides, in assay [3], the max response is 2.41%.
In the case of `Oc1c(I)cc(Cl)c2cccnc12`, the Potency is 26.6 µM (active) in [6] and 44.7 µM (active) in [2]. Also, the activation in assay [4] was 24.3%. The compound was classed as inactive in assay [1]. Besides, the Potency entry in [8] was “inactive”. Also, the max response in [3] is 1.34%.
In the case of `O=C(O)CCCCC(=O)O`, the Potency result in [6] and in [8] was “inactive” throughout. Moreover, the values for the activation in assay [4], in assay [7] and in [2] were -1.12%, 1% and 0.177%, respectively. In assay [1], the compound was classed as inactive. Further, the max response in [3] is -5.15%.
For the compound `C[C@]12CC[C@@H]3c4ccc(O)cc4CC[C@H]3[C@@H]1CC[C@@H]2O`, the activation in assay [4] was 8.17%; in assay [2] it was 1.98%. The outcome in assay [1] was inactive. Also, the max response in assay [3] is 0.86%.
